Screening data: PubChem BioAssay, National Center for Advancing Translational Sciences (NCATS)
ALDH1A1 inh: ALDH1A1 (human) enzyme inhibition; P00352; Purified ALDH1A1, NADH fluorescence, propionaldehyde substrate; Potency, µM (series often up to 75.3 µM), usual class: inhibitors; 220,000 compounds, 7.3% hits; active = well fitted inhibition curve with a large enough effect, not every such curve was filed as active; inconclusive = small, poorly fitted or top-dose-only effect, or another doubt; inactive = no such curve, though single readings can be large or run the other way
Target sequence (P00352 whole entry, looked up): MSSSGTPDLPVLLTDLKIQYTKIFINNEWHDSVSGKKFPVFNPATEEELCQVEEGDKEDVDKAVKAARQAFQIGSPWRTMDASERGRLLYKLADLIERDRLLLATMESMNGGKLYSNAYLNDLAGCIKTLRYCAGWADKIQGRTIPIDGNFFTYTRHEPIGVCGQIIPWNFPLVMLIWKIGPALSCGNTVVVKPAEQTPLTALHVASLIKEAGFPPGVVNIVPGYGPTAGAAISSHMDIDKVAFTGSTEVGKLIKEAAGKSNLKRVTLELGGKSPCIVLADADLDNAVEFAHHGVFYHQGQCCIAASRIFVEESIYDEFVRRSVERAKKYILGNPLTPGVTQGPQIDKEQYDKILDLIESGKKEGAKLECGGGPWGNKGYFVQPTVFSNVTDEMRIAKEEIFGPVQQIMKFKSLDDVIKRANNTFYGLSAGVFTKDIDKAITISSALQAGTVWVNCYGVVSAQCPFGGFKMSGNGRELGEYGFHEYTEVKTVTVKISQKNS
KinaseGlo FLuc: Kinase-Glo luciferase inhibition (counter-screen) | Q27757 | Kinase-Glo luciferase, ATP luminescence, 8 min | Potency, µM (titrated, usually from 38.3 µM), most hits filed as inhibitors | 200,000 compounds, 0.28% hits; note: nearly all actives have a fitted effect of over 60% in size
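Kinase-Glo luciferase light output from ATP and luciferin was measured with 10 uM ATP, within the enzyme's linear range. Buffer: 50 mM imidazole pH 7.2, 50 mM KCl, 7 mM MgCl2, 0.01% Tween 20, 0.05% BSA; luminescence read after 8 min at ambient temperature.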
HTT aggregate: reduces HttQ103-GFP aggregates in PC12 cells; PC12 HttQ103-GFP aggregates, Acumen cytometry, 40 h; Potency, µM (titrated, usually from 46.1 µM), usual class: inhibitors; 220,000 compounds, 1.1% hits; AID 1688; note: nearly all actives have a fitted effect of over 60% in size
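Steps: seed 1500 PC12 HTTQ103-GFP cells/well; add tebufenozide, 100 nM final; add compound titration; add ATPLite reagent; quantify GFP aggregates by laser scanning cytometry.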
HTT cytoprotect: protects HTT-Q103 PC12 cells, measured by ATP; Potency, µM (series often up to 56.4 µM), usual class: activators; AID 1471; 230,000 compounds, 0.14% hits; PC12 HTT-Q103 induced, cytoprotection, ATP luminescence, 40 h; note: nearly all actives have a fitted effect of over 45% in size
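Huntington model: PC12 line, ecdysone-inducible HTTQ103 exon1–GFP, tebufenozide 100 nM. Test articles in a dose series. Endpoint luminescence from cellular ATP.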
LMNA splice mod: modulators of lamin A splicing. HeLa LMNA splicing GFP/RFP minigene ratio, 48 h. Potency, µM (series often up to 46.1 µM), most hits filed as inhibitors. 200,000 compounds, 0.01% hits. AID 1487; active = well fitted inhibition curve with a large enough effect in the signal ratio, with a control signal flat, not every such curve was filed as active; inconclusive = small, poorly fitted or top-dose-only effect, or effect the other way, or a change in a side signal; the % refers to the signal ratio
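S3 HeLa cells stably expressing lamin A-EGFP splicing minigene plus DsRed2, 600 cells/well, 48 h compound exposure at 37C. Laser-scanning cytometry; analysed as GFP (500-530 nm)/RFP (575-640 nm) total intensity ratio; 0.5% DMSO vehicle.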
HPGD block: blocks human HPGD enzyme activity. 150,000 compounds, 4.3% hits. Potency, µM, most hits filed as inhibitors. AID 894. P15428. purified HPGD, NADH fluorescence kinetic, PGE2 substrate; active = well fitted inhibition curve with a large enough effect, not every such curve was filed as active; inconclusive = small, poorly fitted or top-dose-only effect, or another doubt; inactive = no such curve, though single readings can be large or run the other way
Target sequence (P15428 whole entry, looked up): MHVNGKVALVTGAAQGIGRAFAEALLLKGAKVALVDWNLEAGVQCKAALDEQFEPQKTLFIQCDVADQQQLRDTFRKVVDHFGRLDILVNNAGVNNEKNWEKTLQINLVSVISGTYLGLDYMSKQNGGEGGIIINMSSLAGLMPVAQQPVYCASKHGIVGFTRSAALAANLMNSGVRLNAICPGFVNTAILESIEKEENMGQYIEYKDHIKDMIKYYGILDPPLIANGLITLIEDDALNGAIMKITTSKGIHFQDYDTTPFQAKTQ
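NADH formation kinetics: reaction with 30 uM PGE2 and 1 mM NAD+ (final), 20 nM enzyme, Tris-HCl pH 8 with Tween 20, after 15 min compound preincubation at room temperature. Fluorescence change, last versus first of five reads.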
Each line names hits and unclear results; the compound was inactive in the other large screens. Hits are enriched below; roughly 9% of the tested compounds scored in any of these assays. Unless noted, calls come from the whole dose curve; as a rule, active = well fitted curve in the direction sought with a large enough effect; inconclusive = small, poorly fitted or top-dose-only effect, or another doubt; inactive = no such curve, though single readings can be large; an effect the other way counts as inactive or inconclusive.

O=Nc1c(O)[nH]c2c(F)cccc12	none (no result: HTT cytoprotect)
CN(C(=O)Cn1nnc(-c2cccc(C(F)(F)F)c2)n1)C1CCCCC1	ALDH1A1 inh 35µM
CCOc1cc(/C=C/C(=O)c2ccc(C)cc2)ccc1OCC(=O)N(C)C	ALDH1A1 inh inconclusive, LMNA splice mod inconclusive
Cc1cc(C)cc(C(=O)/C=C2\NC(=O)CS2)c1	HPGD block inconclusive
Cc1ccccc1-c1nc(CSc2nc3c(c(=O)[nH]2)CCC3)c(C)o1	HPGD block 4.5µM (no result: HTT cytoprotect)
O=S(=O)(c1cccc2nsnc12)N1CCN(c2ccc(F)cc2)CC1	none (no result: HPGD block)
Cc1nn(C2CCCCC2)c(N)c1-c1ccccc1	HPGD block 11µM
Cc1ccc(C)n1-c1ccc(C(=O)N/N=C/c2ccncc2)cc1	ALDH1A1 inh 18µM (no result: HPGD block)
O=C(CSc1ncccn1)N/N=C/c1cccc(OC2CSC2)c1	ALDH1A1 inh inconclusive (no result: HPGD block)
COc1cccc(-c2nn(-c3ccccc3)cc2C(=O)Nc2nccs2)c1	ALDH1A1 inh inconclusive, HTT aggregate inconclusive, LMNA splice mod inconclusive, HPGD block inconclusive
CC(SC#N)C(=O)C12CC3CC(CC(C3)C1)C2 (stereo not given)	ALDH1A1 inh 8.91µM, HTT cytoprotect inconclusive (no result: LMNA splice mod, HPGD block)
COC(=O)NNC(=S)NCc1ccccc1	ALDH1A1 inh inconclusive
O=C(c1ccccc1)c1coc2c1C(=O)c1ccccc1C2=O	ALDH1A1 inh 20µM, HTT aggregate inconclusive, LMNA splice mod inconclusive (no result: HTT cytoprotect, HPGD block)
O=C(C1=C[C@@H](C2CCCCC2)C[C@@H](OCCCCO)O1)N1CCN(Cc2ccccc2)CC1	ALDH1A1 inh 15.8µM (no result: KinaseGlo FLuc, LMNA splice mod, HPGD block)
CCOc1cc(NC(=S)Nc2ccccc2)c(OCC)cc1NC(=O)c1ccc(OC)cc1	ALDH1A1 inh 22µM
CC1CCN(c2c(NCc3ccc(C(=O)NCCc4ccc(Cl)cc4)cc3)c(=O)c2=O)CC1	HPGD block inconclusive (no result: HTT cytoprotect)
COc1ccc(C)cc1Nc1cc(C)nc2ncnn12	HPGD block 5µM
CC(C)NC(=O)c1onc(CSc2cccc(Cl)c2)c1C(=O)O	LMNA splice mod inconclusive
COc1cccc(CC2(CO)CCCN(Cc3ccc(CO)o3)C2)c1 (stereo not given)	none (no result: KinaseGlo FLuc, LMNA splice mod, HPGD block)
Cc1c(C(=O)Nc2ccc3c(c2)OCCO3)sc2nc(-c3ccccc3)cn12	HTT aggregate 16µM, LMNA splice mod inconclusive
COc1cc(C(=S)N2CCC(C(N)=O)CC2)ccc1O	ALDH1A1 inh 10µM, HPGD block 17.8µM
O=C(c1cc([N+](=O)[O-])ccc1N1CCCCC1)N1CCCC1	ALDH1A1 inh 28.2µM
O=C(CN1C2=NCCCN2c2ccccc21)c1cccc(Br)c1	ALDH1A1 inh inconclusive, HTT aggregate 4µM
CCC1(C(=O)OC)NC(c2ccco2)C2C(=O)N(c3ccc(C)cc3)C(=O)C21 (stereo not given)	none
CCOc1cc(/C=C2\CCC/C(=C\c3cc(Cl)c(O)c(OCC)c3)C2=O)cc(Cl)c1O	ALDH1A1 inh 2.5µM, HPGD block 16µM
COC(=O)c1cc(OC)c(OC)cc1NC(=O)C1CCC(=O)N1S(=O)(=O)c1ccc(C)cc1 (stereo not given)	HTT aggregate 3.16µM
COc1cc(/C=N/NC(=O)c2sc(N)c(C#N)c2C)cc(Br)c1O	ALDH1A1 inh 13µM, LMNA splice mod inconclusive
CCCc1cc(=O)[nH]c(SCc2cccnc2)n1	HPGD block 20µM
N/C(=N\OC(=O)c1ccc2c(c1)OCO2)c1cccnc1	KinaseGlo FLuc inconclusive, LMNA splice mod inconclusive (no result: HPGD block)
O=C(COc1ccccc1)NCC1(N2CCCCC2)CCCCC1	none (no result: LMNA splice mod, HPGD block)
N#C/C(=N/Nc1ccc(S(=O)(=O)N2CCOCC2)cc1)C(N)=O	HTT aggregate inconclusive (no result: HPGD block)
CC1C(C#N)=C(N)OC2=C1C(=O)CC(C)(C)C2 (stereo not given)	HPGD block inconclusive
CCOc1cc(/C=C2\C(=O)N(CCc3ccc(OC)c(OC)c3)C(C)=C2C(=O)OC)ccc1O	ALDH1A1 inh 11µM, HTT aggregate inconclusive, HPGD block inconclusive
CCS(=O)CCSc1nc2ccccc2s1 (stereo not given)	ALDH1A1 inh inconclusive, HPGD block 15.8µM
NC(=S)Nc1nccc(-c2cccs2)n1	none (no result: LMNA splice mod, HPGD block)
COc1ccccc1-c1ccc(Nc2cccc(C(F)(F)F)c2)nn1	none
Cc1cc(Nc2cccc(C(F)(F)F)c2)n2nc(C)nc2n1	none
O=c1c(Cc2ccc(Cl)cc2)c(O)ccn1Cc1cccc(Cl)c1	LMNA splice mod inconclusive
CCOC(=O)C(C)Oc1cccc2c(=O)n(CC(=O)NCc3ccco3)ccc12 (stereo not given)	LMNA splice mod inconclusive, HPGD block inconclusive
O=C(NN=C1CCCCC1)c1ccccc1OCc1ccc(F)cc1	ALDH1A1 inh inconclusive, LMNA splice mod inconclusive
NC(=O)C1CCCN(C(=O)c2ccc(Cl)cc2)C1 (stereo not given)	none
CCOc1cc(C2C3=C(CCCC3=O)Nc3nc(C(=O)OC)nn32)ccc1OC (stereo not given)	none
CN1C(=O)/C(=N/OC(=O)c2ccccc2)c2ccccc21	ALDH1A1 inh inconclusive, HPGD block 14µM
O=C(CN1c2cccc3cccc(c23)S1(=O)=O)Nc1ccc(S(=O)(=O)N2CCOCC2)cc1	ALDH1A1 inh inconclusive, HPGD block inconclusive
Cc1cccc(OCC(=O)Nc2ccc(N3CCN(C(=O)c4ccccc4)CC3)cc2)c1	ALDH1A1 inh inconclusive, HTT aggregate 13µM, LMNA splice mod inconclusive
Cc1cc(C)cc(NC(=O)c2cc(S(=O)(=O)N3CCCCCC3)cn2C)c1	none (no result: ALDH1A1 inh, KinaseGlo FLuc, HTT aggregate, HTT cytoprotect, HPGD block)
CN(C)c1ccc(C(=O)/C=C/c2ccco2)cc1	ALDH1A1 inh 8.9µM, LMNA splice mod inconclusive, HPGD block 32µM
O=C(CC(Nc1cccc(Cl)c1Cl)C(=O)O)c1ccccc1 (stereo not given)	ALDH1A1 inh 0.35µM (no result: LMNA splice mod, HPGD block)
O=C(CSCc1ccco1)NC1CCCC1	ALDH1A1 inh inconclusive, HPGD block 28µM
O=C(CC(c1ccccc1)c1cc(Br)ccc1O)NCCN1CCOCC1 (stereo not given)	HPGD block 14µM
